Our source for the growth values is PubChem BioAssay (NCI).

Test systems include BT-549 breast; MDA-MB-435 melanoma; SW-620 colon; MCF7 breast; HCT-116 colon; HCC-2998 colon; KM12 colon.
What all share (assay): NCI-60 one-dose screen, 48 h (100 = growth as untreated, 0 = no growth, -100 = all killed)
What all share (settings): 10 µM unless noted

The panel holds about 83,000 compounds, 20% with a hit somewhere; the sample as a whole holds those more often.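 The test compound was applied at a single concentration to cells in 96-well plates for 48 hours, and percent growth was recorded.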 Unmarked numbers belong to inactive results. Activity calls are given as the source filed them. How the source made its calls: active means growth percent below 10; inactive means the rest.

Take `COc1ccc(-n2cc(-c3ccc(Cl)c(Cl)c3)[nH]c2=O)cc1OC`: the growth in the assay on BT-549 breast is 94.2%; with MDA-MB-435 melanoma, 99.7%; in the assay with SW-620 colon, 73.5%; in the assay on MCF7 breast, 84.7%; with HCT-116 colon, 90.4%; in the assay with HCC-2998 colon, 96%. The growth in the assay with KM12 colon is 95.3%.
For the molecule `C=C1C(=O)O[C@H]2[C@H]1CC/C(COC(=O)/C=C/c1cccnc1)=C\CC[C@@]1(C)O[C@@H]21`, the growth in the assay on BT-549 breast was 20.5%; in the assay with MDA-MB-435 melanoma it was 27.7%; in the assay with SW-620 colon, -32% (active); with MCF7 breast, 11.9%; in the assay on HCT-116 colon it was -66.3% (active); with HCC-2998 colon, 94.8%. Moreover, the growth in the assay on KM12 colon was 79.4%.
With `Sc1cccc2cccnc12`, the growth in the assay on BT-549 breast was 48.4%; in the assay with MDA-MB-435 melanoma, 44.9%; in the assay with SW-620 colon, 38.7%; in the assay on MCF7 breast it was 26.8%; with HCT-116 colon, 11.5%; in the assay with HCC-2998 colon, 40%. In addition, the growth in the assay with KM12 colon was 25.4%.
As to `C[C@H](Oc1cc(-c2cnn(C3CCNCC3)c2)cnc1N)c1c(Cl)ccc(F)c1Cl`, the growth was 75.7% in the assay with BT-549 breast; 66.1% in the assay on MDA-MB-435 melanoma; 79.5% with SW-620 colon; 37.6% in the assay on MCF7 breast; 31.9% with HCT-116 colon; 66% in the assay on HCC-2998 colon. For the same molecule, the growth in the assay on KM12 colon is 50.6%.
With `c1ccc2nc(N3CCOCC3)c(N3CCCCC3)nc2c1`, the growth is 109% in the assay on BT-549 breast; 106% in the assay on MDA-MB-435 melanoma; 104% in the assay on SW-620 colon; 93.8% in the assay on MCF7 breast; 102% with HCT-116 colon; 103% in the assay with HCC-2998 colon. In addition, the growth in the assay with KM12 colon is 101%.
`C#C[C@@]1(O)[C@@H](CO)O[C@@H](n2cc(I)c3c(N)ncnc32)[C@@H]1O`: the growth in the assay with BT-549 breast was -13.2% (active); in the assay with MDA-MB-435 melanoma, 14.6%; in the assay with SW-620 colon, 0.663% (active); in the assay on MCF7 breast it was 1.73% (active); with HCT-116 colon it was 0.762% (active); in the assay with HCC-2998 colon, -35.3% (active). In addition, the growth in the assay with KM12 colon was 9.88% (active).
As for `NCCN1CCNCC1`, the growth in the assay with BT-549 breast was 130%; in the assay with MDA-MB-435 melanoma, 105%; in the assay with SW-620 colon it was 103%; in the assay with MCF7 breast, 96.6%; in the assay on HCT-116 colon it was 105%; in the assay with HCC-2998 colon, 94.3%. Besides, the growth in the assay on KM12 colon is 109%.
On to `CN1CCN(C(=O)[C@@]2(C)CC[C@]3(C)CC[C@]4(C)C(=CC[C@@H]5[C@@]6(C)CC[C@H](OC(=O)c7cccnc7)C(C)(C)[C@@H]6CC[C@]54C)[C@@H]3C2)CC1`, for which the growth in the assay with BT-549 breast is 73.8%; in the assay with MDA-MB-435 melanoma it was 45.4%; in the assay with SW-620 colon it was -35.5% (active); in the assay with MCF7 breast it was 19.1%; with HCT-116 colon, 51.7%; with HCC-2998 colon, 97.3%. Besides, the growth with KM12 colon is 53.2%.
With `O=c1[nH]nc(-c2ccccc2)c2sc(NC(=S)Nc3ccc(Cl)cc3)nc12`, the growth in the assay with BT-549 breast was 92.6%; in the assay with MDA-MB-435 melanoma it was 103%; in the assay on SW-620 colon it was 98.1%; in the assay with MCF7 breast, 74.9%; in the assay with HCT-116 colon, 87.8%; in the assay on HCC-2998 colon, 107%. The growth with KM12 colon was 90%.
Turning to `O=C(CSC(=S)N1CCCCC1)Nc1ccccc1`, the growth in the assay with BT-549 breast is 101%; in the assay with MDA-MB-435 melanoma, 110%; with SW-620 colon it was 102%; in the assay on MCF7 breast it was 99.8%; in the assay on HCT-116 colon, 92.4%; in the assay with HCC-2998 colon, 98.2%. Further, the growth in the assay with KM12 colon is 95.8%.
For the molecule `C=C1C(=O)O[C@H]2[C@H]1CC/C(COC(=O)CCCCCCCC(=O)OC/C1=C/CC[C@@]3(C)O[C@H]3[C@H]3OC(=O)C(=C)[C@@H]3CC1)=C\CC[C@@]1(C)O[C@@H]21`, the growth is 25.2% in the assay with BT-549 breast; 29.9% with MDA-MB-435 melanoma; 7.61% (active) in the assay with SW-620 colon; 5.35% (active) in the assay on MCF7 breast; -43.6% (active) in the assay on HCT-116 colon; 78.6% in the assay with HCC-2998 colon. Also, the growth in the assay with KM12 colon was 46.7%.
On to `COc1ccc(NC(=O)Nc2ccc(Nc3nc(C)cc(Nc4ccc(C)cc4)n3)cc2)cc1`, for which the growth was 3.93% (active) in the assay with BT-549 breast; -97.5% (active) with MDA-MB-435 melanoma; -62% (active) in the assay with SW-620 colon; -63.8% (active) in the assay with MCF7 breast; -91.6% (active) in the assay on HCT-116 colon; -74.6% (active) in the assay on HCC-2998 colon. Further, the growth with KM12 colon is -88.1% (active).
As for `O=C1Nc2ccc(Cl)cc2/C1=N/c1nc(-c2ccc(F)cc2)cs1`, the growth in the assay with BT-549 breast was 55.4%; with MDA-MB-435 melanoma it was 9.56% (active); in the assay on SW-620 colon it was 27.7%; in the assay with MCF7 breast it was 12.5%; in the assay on HCT-116 colon, 28.4%; with HCC-2998 colon, 42.2%. For the same molecule, in the assay with KM12 colon, the growth is 28.2%.
Consider `c1ccc(Sc2ncccn2)nc1`, for which the growth in the assay with BT-549 breast is 137%; in the assay with MDA-MB-435 melanoma, 104%; in the assay on SW-620 colon, 95.3%; with MCF7 breast, 93.2%; in the assay with HCT-116 colon, 99.3%; in the assay on HCC-2998 colon it was 101%. Moreover, the growth in the assay on KM12 colon was 106%.
Turning to `O=C(Nc1nccs1)c1noc2ccccc12`, the growth in the assay with BT-549 breast is 102%; in the assay with MDA-MB-435 melanoma, 105%; in the assay with SW-620 colon it was 98.8%; in the assay on MCF7 breast it was 63.9%; with HCT-116 colon, 93.8%; in the assay with HCC-2998 colon, 105%. Further, the growth with KM12 colon is 94.3%.
